High-throughput results from PubChem BioAssay.
Most compounds without a hit are left out; they make up all but 3.3% or so of the library.
Sm TGR block: blocks Schistosoma mansoni thioredoxin glutathione reductase. Q962Y6. purified TGR, DTNB reduction, TNB absorbance 405 nm. Potency, µM (titrated, usually from 114 µM), without a hit: at the highest dose activity change, negative = inhibition, usual class: inhibitors. hit rate 3% among 360,000. AID 485364; note: % is set by controls: 0 for no effect and ±100 for the full control effect; nearly all actives have a fitted effect of over 60% in size
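First, TGR (20 nM dispensed) and NADPH were mixed with compound. Second, a 15 min room-temperature incubation followed. Third, further NADPH and then DTNB were added to start the reaction. Finally, TNB absorbance was monitored kinetically.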
RE007 growth inh: less growth of the S. pombe RE007 Vpr strain; hit rate 0.21% among 360,000; Potency, µM (titrated, usually from 92.2 µM), for the others: at the highest dose activity change, negative = less growth, usual class: inhibitors; S. pombe RE007 Vpr strain, BacTiter-Glo ATP luminescence, 24 h; AID 651644; active = well fitted falling curve with a large enough effect; inconclusive = small, poorly fitted or top-dose-only effect; inactive = no such curve, though single readings can be large or run the other way; note: % is set by controls: 0 for no effect and ±100 for the full control effect; nearly all actives have a fitted effect of over 50% in size
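Fission yeast RE007 carrying one integrated HIV-1 vpr copy, seeded at OD 0.01 in PMG+AL medium with 23 nL pinned compound. Grown 24 h at 30 degrees; viability read by BacTiter-Glo luminescence after 5 min.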
AmpC detergent: AmpC beta-lactamase inhibition with detergent present | AmpC hydrolysis of nitrocefin, absorbance 480 nm, 0.01% Triton | hit rate 0.041% among 370,000 | Potency, µM (top dose mostly 114 µM), for the others: top-dose activity change, negative = inhibition, most hits filed as inhibitors | P00811;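 note: 0% = no-compound wells and -100% = no-enzyme wells; nearly all actives have a fitted effect of over 25% in size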
Target sequence (P00811 whole entry, looked up): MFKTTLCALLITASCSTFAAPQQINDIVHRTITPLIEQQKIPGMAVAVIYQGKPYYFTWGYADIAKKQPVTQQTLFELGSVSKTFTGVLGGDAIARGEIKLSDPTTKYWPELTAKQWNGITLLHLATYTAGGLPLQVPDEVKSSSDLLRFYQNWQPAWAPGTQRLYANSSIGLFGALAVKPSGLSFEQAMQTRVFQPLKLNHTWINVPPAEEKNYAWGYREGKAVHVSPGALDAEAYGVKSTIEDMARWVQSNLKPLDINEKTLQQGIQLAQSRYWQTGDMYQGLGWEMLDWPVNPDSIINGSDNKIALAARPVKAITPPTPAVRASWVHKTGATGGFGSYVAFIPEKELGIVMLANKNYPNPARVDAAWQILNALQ
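20 mM phosphate pH 7.0 + 0.01% (detergent screen) or 0.0001% Triton X-100; 5.3 nM AmpC reagent; cpd preinc 15 min RT; nitrocefin (800 uM stock) to start; A480 q20 s × 4 min; Activity was normalised to no-enzyme and no-compound control wells.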
TbPYK inhibitor: inhibitors of Trypanosoma brucei pyruvate kinase; Q57TT1; hit rate 0.12% among 410,000; TbPYK enzyme, Kinase-Glo Plus ATP luminescence, 45 min; AID 624173; Potency, µM (series often up to 76.8 µM), without a hit: top-dose activity, negative = inhibition, usual class: inhibitors; note: % is set by controls: 0 for no effect and ±100 for the full control effect; nearly all actives have a fitted effect of over 50% in size
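ADP (130 uM final) triggers the TbPYK reaction after compound addition; incubation is 45 min at room temperature. Kinase-Glo Plus is then added and luminescence imaged. Normalized data are fitted to concentration-effect curves.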
SARS PLP yeast: SARS-CoV PLP inhibition in yeast. S. cerevisiae expressing SARS-CoV PLpro, growth rescue. Potency, µM (highest dose often 32.9 µM), for the others: at the top dose activity, positive = growth rescue, most hits filed as activators. hit rate 0.19% among 330,000. AID 485353; calls by dose curve; note: 0% is about no effect; nearly all actives have a fitted effect of over 55% in size
AmpC no deterg: blocks E. coli AmpC beta-lactamase in detergent-free assay; hit rate 0.52% among 330,000; P00811; Potency, µM (doses to about 57.1 µM), inactives show at the top dose activity change, negative = inhibition, usual class: inhibitors; AmpC nitrocefin hydrolysis, absorbance 480 nm, 0.0001% Triton;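 note: plate controls were no compound for no effect and no enzyme for full effect; nearly all actives have a fitted effect of over 20% in size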
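AmpC (5.3 nM in the dispensed reagent) in 20 mM phosphate pH 7.0 with 0.01% (detergent screen) or 0.0001% Triton X-100 was preincubated with compounds for 15 min at room temperature. Nitrocefin was then added from an 800 uM solution, and hydrolysis was followed at 480 nm.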
An asterisk follows results filed as active; ? = inconclusive; nt = no result shown; ! = a repeat was not active; [ ] = another dose, or the depositor's remark. Unless noted, calls come from the whole dose curve; as a rule, active = well fitted curve in the direction sought with a large enough effect; inconclusive = small, poorly fitted or top-dose-only effect, or another doubt; inactive = no such curve, though single readings can be large; an effect the other way counts as inactive or inconclusive. Potency is the fitted concentration of half-maximal effect.

SMILES	Sm TGR block	RE007 growth inh	AmpC detergent	TbPYK inhibitor	SARS PLP yeast	AmpC no deterg
COc1ccc(CN2C(=O)NC(=O)/C(=C/c3ccc([N+](=O)[O-])s3)C2=O)cc1	1.1µM*	?	-7%	?	-4%	?
COc1ccc(-n2c(Cc3cccn3C)nnc2SCC(=O)NCc2ccco2)cc1	56µM*	0%	?	-3%	11%	54%
COC(=O)c1ccccc1NC(=O)CCS(=O)(=O)c1ccc(Br)cc1	10µM*	3%	4%	1%	-1%	-24%
Cc1ccc(CNC(=O)C2CCCN(c3nn4cc(-c5ccc(C)cc5)nc4s3)C2)cc1 (stereo not given)	-1%	nt	18%	4%[15.4 µM]	nt	nt
CC(C)[C@@]1(NC(=O)[C@@H]2C[C@@H]3c4cccc5[nH]cc(c45)C[C@H]3N(C)C2)O[C@@]2(O)[C@@H]3CCCN3C(=O)[C@H](Cc3ccccc3)N2C1=O	-14%	-2%[18.4 µM]	-3%	-2%	-4%	180%
CCOc1ccccc1NC(=O)CSc1ccc(-c2ccco2)nn1	18µM*	-7%	0%	-15%	-3%	32µM*
Cc1occc1C(=O)NC(C)C1CCCO1 (stereo not given)	22µM*	13%	2%	1%	-3%	-8%
COc1ccc(-c2cn3c(n2)sc2cc(C(=O)NC(C)C45CC6CC(CC(C6)C4)C5)ccc23)cc1 (stereo not given)	6%	nt	13%	2%	nt	nt
CCOc1ccc(C(=O)C(CN2CCOCC2)c2ccccc2)cc1 (stereo not given)	-5%	-2%	?	-2%	-115%	49%
COc1ccc(CCn2c(N)c(C(=O)NCc3ccco3)c3nc4ccccc4nc32)cc1OC	16µM*	-8%	-7%	-10%	1%	136%
Cc1ccc(-n2c(SCC(=O)Nc3ccc(Cl)cc3)nc(O)cc2=O)cc1	-11%	-1%	-5%	0%	1%	7.1µM*
O=C1CC(N2CCSCC2)C(=O)N1c1cccc(Br)c1 (stereo not given)	45µM*	32µM*	0%	-22%	-18%	-14%
COc1ccc(-n2c3c(cc(C(=O)NC4CCSC4=O)c2=O)C(=O)CC(C)(C)C3)cc1 (stereo not given)	-4%	-6%	?	6%	2%	24%
CC(=O)Nc1ccc(SCc2ncc(-c3ccccc3)o2)cc1	2%	-14%	-5%	5%	-3%	47%
COc1ccc(-c2cc(C(F)F)n3ncc(C(=O)N4CCN(C(=O)c5ccco5)CC4)c3n2)cc1	28µM*	-7%	-20%	0%	-3%	189%
COc1ccc(Cl)cc1NC(=O)C(=O)NCc1ccc(Cl)cc1	6%	nt	5%	4%	nt	nt
CCc1ccc(N(CC)C(=O)c2sc3nc4n(c(=O)c3c2C)CCCC4)cc1	10µM*	nt	11%	1%	nt	nt
O=C(Cn1ncc(Cl)c(Cl)c1=O)NCC1CCCCC1	35µM*	19%	-11%	13%	-32%	-29%
Cc1ccccc1N(C)S(=O)(=O)c1nnc(NC(=O)c2ccco2)s1	25µM*!	0%	-3%	-16%	-3%	?
C#CCOCCOCCOCCNc1nc(N2CCN(C(=O)CCCCCCCCCCNC(=O)[C@@H](CCSC)n3cc(CCO)nn3)CC2)nc(N2CCN(C(=O)CCCCCCCCCCNC(=O)[C@H](CCCN=C(N)N)n3cc(C[C@@H](C)CC)nn3)CC2)n1	5µM*	-2%	3%	2%	11%	266%
CCCNC(=O)Cc1cc(=O)[nH]c(=O)[nH]1	1%	4%	3%	1%	12%	?
CCN1C(=O)c2cccc3c(S(=O)(=O)NCc4cccnc4)ccc1c23	-13%	8%	-14%	-10%	2%	-14%
CCCN(CCC)C(=O)Cn1c(=O)n(Cc2ccc(C(=O)NCCc3ccc(OC)c(OC)c3)cc2)c(=O)c2ccccc21	-9%	nt	?	4%	nt	nt
Cc1cccc(CS(=O)(=O)Cc2ccc(C(=O)O)o2)c1	25µM*	1%	-1%	4%	2%	-46%
O=C(CSc1nnc(-c2ccco2)c(-c2ccco2)n1)Nc1ccccc1	1.8µM*	-16%	-14%	?	-1%	-41%
SMILES	Sm TGR block	RE007 growth inh	AmpC detergent	TbPYK inhibitor	SARS PLP yeast	AmpC no deterg
COC(=O)CCC(=O)OC1(C)C(=O)C2=CN(Cc3ccc4c(c3)OCO4)C(c3ccc(OC)cc3)=CC2=C(Br)C1=O (stereo not given)	nt	3%	nt	2%	nt	nt
CCOc1ccc(NC2C=CS(=O)(=O)C2)cc1 (stereo not given)	28µM*	0%	-5%	-6%	13%	-19%
COCCNC(=O)CSc1nc(-c2cc(OC)c(OC)c(OC)c2)[nH]c1-c1ccc(Cl)cc1	4%	nt	12%	0%	nt	nt
O=C(CCN1CCCCC1)c1ccccc1	0%	-9%	-7%	-6%	5%	-5%
Cc1cc(C)cc(C(=O)Nc2c(C(=O)Nc3ccccc3F)oc3ccccc23)c1	18%	nt	0%	-11%	nt	nt
CCN(CC)S(=O)(=O)c1ccc(C(=O)N2CCN=C2SCc2cccnc2)cc1	5%	-21%	-11%	-3%	-2%	43%
CN(C)[C@@H]1C(=O)C(C(N)=O)=C(O)[C@@]2(O)C(=O)C3=C(O)c4c(O)cccc4[C@@](C)(O)C3C[C@@H]12 (stereo not given in full)	-21%	9%[18.4 µM]	-18%	-5%	nt	-32%
COc1ccc(C(=O)N/N=C/c2ccc(OC)c(COc3ccccc3)c2)cc1	-1%	-6%	4%	1%	1%	78%
CC(OC(=O)c1cc(O)c2ccccc2c1O)C(=O)Nc1ccc(C(N)=O)cc1 (stereo not given)	22µM*	?	?	?	4%	-30%
Cc1c(Cl)cnc(NC(=O)COC(=O)C(NC(=O)c2ccco2)C(C)C)c1Cl (stereo not given)	35µM*	5%	0%	-10%	-3%	-45%
Cc1cccc(-n2nc(C)c(C(=O)Nc3cc(C)ccc3C)c2-n2cccc2)c1	10%	nt	-2%	-3%[15.4 µM]	nt	nt
NCCSC1CC(=O)N(Cc2ccc(F)cc2)C1=O (stereo not given)	7.9µM*	-20%	-13%	-16%	-4%	-22%
COc1ccccc1/C=C/C=N/NC(=O)c1ccc2nc[nH]c2c1	-26%	nt	-15%	nt	7%	20µM*
Cc1cc(S(=O)(=O)Nc2cc3c(cc2N2CCOCC2)n(C)c(=O)n3C)ccc1F	-7%	nt	-1%	-9%	nt	nt
Cc1noc(/C=C/c2ccco2)c1S(=O)(=O)N1CCC(C(=O)Nc2ccc(F)c(Cl)c2)CC1	-26%	nt	0%	3%	nt	nt
